From PubChem BioAssay (NCATS) come the findings set out here.

Each structure is given as a SMILES string. Inconclusive results are not listed. Entries that show only a call come without a potency. Activity calls are given as the source filed them. The call rests on the fitted dose curve; in most records, active means well fitted cell-killing curve with a large enough effect; inconclusive means small, poorly fitted or top-dose-only effect; inactive means flat fitted curve, though single readings scatter.

The assay can be described thus: qHTS of pediatric cancer cell lines to identify multiple opportunities for drug repurposing: Primary screen for control Hh wild type fibroblast cells (AID 1347106).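 Further: a drop in luminescence marks cytotoxicity and a rise apparent proliferation; nearly all actives have a fitted effect of over 55% in size.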 Particulars: Hh wild-type fibroblast viability, CellTiter-Glo luminescence, 48 h; series mostly up to 46 µM. From the text:
Drug repurposing or repositioning has been offered as a strategy for drug development in oncology programs. This approach has special potential for childhood cancers and other rare or orphan diseases, where the expected return on new drug development has been a disincentive to pharmaceuticals.
In this project we exploit the poly-pharmacology of drugs to discover new indications via phenotypic screening of a panel of 19 well-characterized cell lines derived from solid tumors seen in children and adolescents. The goal is to identify approved drugs with previously unrecognized anticancer properties that has the potential to reveal new mechanisms and biological processes involved in carcinogenesis or drug resistance. We employed a titration-based paradigm (quantitative high-throughput screening or qHTS), where all compounds were tested at multiple concentrations for their effect on cell viability. Concentration-response curves (CRCs) were derived directly from the primary screen, and both potency and efficacy values were used to identify compounds with robust bioactivity profiles. We screened the NIH Chemical Genomics Center (NCGC) Pharmaceutical Collection (NPC) and Mechanism Interrogation Plate (MIPE) small molecule collections of approved and investigational compounds against these cell lines; and measured metabolically active cells after 48 hours of compound treatment as a proxy for cell viability.
Assay Submitter: Nathalia J. Martinez, National Center for Advancing Translational Sciences, National Institutes of Health, Rockville, MD, USA; email: natalia.martinez@nih.gov
[1] Shen, M et al. Quantitative high-throughput phenotypic screening of pediatric cancer cell lines identifies multiple opportunities for drug repurposing. Oncotarget 2017 Dec 19;9(4):4758-4772. PMID 29435139.
The cells were obtained from University of North Carolina (UNC), Pediatric Preclinical Testing Program (PPT), and Coriell Institute (CI).
qHTS cell viability assay:
Cells were assayed in growth media at a density of 500-1,000 cells/well. Five microliters of cells were dispensed into 1,536-well, white, solid-bottom, TC-treated plates (Greiner Bio One) using a multidrop dispenser and incubated at 37 degrees C, 5% CO2, under a humidified atmosphere for 5 hours. Twenty-three nanoliters of compounds and controls (neutral control DMSO or positive control bortezomib at final concentration of 2.3 µM) were subsequently transferred by Kalypsys pintool. For primary screens, the MIPE collection was tested at 11-point dilutions (final concentrations range from 0.78 nM to 46 µM) and the NPC collection at 8-point dilutions (final concentrations range from 0.59 nM to 46 µM). Compounds tested in follow-up screens were assayed at 11-point dilutions. Cells were incubated for 48 hours, followed by addition of 3 µL of CellTiter-Glo (Promega). After a 15 min incubation at room temperature, samples were analyzed for luminescence intensity using a ViewLux High-throughput CCD imager equipped with clear filters.
As to `O=C(c1ccc(OCCN2CCCCC2)cc1)c1c(-c2ccc(O)cc2)sc2cc(O)ccc12`, the Potency result is “inactive”.

With `CN1C(C(=O)Nc2ccccn2)=C(O)c2ccccc2S1(=O)=O`, the Potency result was “inactive”.

On to `CC(=O)OCC(CCn1cnc2cnc(N)nc21)COC(C)=O`, for which the Potency entry is “inactive”.

In the case of `Cc1ccc(-c2cc(C(F)(F)F)nn2-c2ccc(S(N)(=O)=O)cc2)cc1`, the Potency entry is “inactive”.

For the molecule `Nc1nc2c(ncn2COC(CO)CO)c(=O)[nH]1`, the Potency result was “inactive”.

Regarding `NS(=O)(=O)c1cc2c(cc1Cl)NCNS2(=O)=O`, the Potency entry is “inactive”.

Consider `Cc1cnc(C(=O)NCCc2ccc(S(=O)(=O)NC(=O)NC3CCCCC3)cc2)cn1`, for which the Potency result was “inactive”.

For `CN1CCN(CCCN2c3ccccc3Sc3ccc(Cl)cc32)CC1`, the Potency entry is “inactive”.

On to `NCCCCCC(=O)O`, for which the Potency entry is “inactive”.

In the case of `COc1cc2nc(N(C)CCCNC(=O)C3CCCO3)nc(N)c2cc1OC` (stereo not given), the Potency result was “inactive”.

Consider `COc1ccc(C2CNC(=O)C2)cc1OC1CCCC1` (stereo not given), for which the Potency result is “inactive”.

For the molecule `CC(C(=O)O)c1cccc(C(=O)c2ccccc2)c1` (stereo not given), the Potency entry was “inactive”.

In the case of `CC(C)NCC(O)COc1ccc(CCOCC2CC2)cc1` (stereo not given), the Potency result was “inactive”.

With `CS(=O)(=O)CCNCc1ccc(-c2ccc3ncnc(Nc4ccc(OCc5cccc(F)c5)c(Cl)c4)c3c2)o1`, the Potency entry is “inactive”.

Take `O=C(C1CCCCC1)N1CC(=O)N2CCc3ccccc3C2C1` (stereo not given): the Potency result was “inactive”.

For the molecule `O=C(CCCN1CCC(O)(c2ccc(Cl)cc2)CC1)c1ccc(F)cc1`, the Potency result is “inactive”.

As to `COc1ccccc1OCCNCC(O)COc1cccc2[nH]c3ccccc3c12` (stereo not given), the Potency entry was “inactive”.

With `O=C1N(c2ccccc2)c2ccccc2C1(Cc1ccncc1)Cc1ccncc1`, the Potency result is “inactive”.

For `Nc1nnc(-c2cccc(Cl)c2Cl)c(N)n1`, the Potency result was “inactive”.

In the case of `COc1cc2nc(N3CCN(C(=O)C4COc5ccccc5O4)CC3)nc(N)c2cc1OC` (stereo not given), the Potency entry is “inactive”.

Regarding `COC(=O)Nc1nc2ccc(C(=O)c3cccs3)cc2[nH]1`, the Potency entry is “inactive”.

As to `CN(C)CCOC(c1ccccc1)c1ccccc1`, the Potency entry was “inactive”.

As for `CC1(CN2CCC(n3c(=O)[nH]c4ccccc43)CC2)OCc2ccccc2-n2cccc21` (stereo not given), the Potency result is “inactive”.

As for `Cn1c(=O)c2c(ncn2C)n(C)c1=O`, the Potency entry was “inactive”.

For the molecule `Cc1cn([C@H]2C=C[C@@H](CO)O2)c(=O)[nH]c1=O`, the Potency result is “inactive”.

Consider `Cn1c(=O)c2[nH]cnc2n(C)c1=O`, for which the Potency entry is “inactive”.

Turning to `C[C@H]1c2cccc(O)c2C(O)=C2C(=O)[C@]3(O)C(O)=C(C(N)=O)C(=O)[C@@H](N(C)C)[C@@H]3[C@@H](O)[C@@H]21`, the Potency entry was “inactive”.

Take `CN(C)C(=N)N=C(N)N`: the Potency result was “inactive”.

In the case of `CN(C)C(=O)C(CCN1CCC(O)(c2ccc(Cl)cc2)CC1)(c1ccccc1)c1ccccc1`, the Potency result is “inactive”.

Turning to `O=C(c1ccc(F)cc1)C1CCN(CCn2c(=O)[nH]c3ccccc3c2=O)CC1`, the Potency result is “inactive”.

For `CC1COc2c(N3CCN(C)CC3)c(F)cc3c(=O)c(C(=O)O)cn1c23` (stereo not given), the Potency result was “inactive”.

For the molecule `CCOC(=O)Nc1ccc(NCc2ccc(F)cc2)nc1N`, the Potency result was “inactive”.

Turning to `OCCN1CCN(CCCN2c3ccccc3Sc3ccc(C(F)(F)F)cc32)CC1`, the Potency entry was “inactive”.

With `O=c1c(-c2ccc(O)cc2)coc2cc(O)cc(O)c12`, the Potency entry was “inactive”.

In the case of `CCOC(=O)c1ncn2c1CN(C)C(=O)c1cc(F)ccc1-2`, the Potency result was “inactive”.

As to `Fc1ccc([C@@H]2CCNC[C@H]2COc2ccc3c(c2)OCO3)cc1`, the Potency entry was “inactive”.

In the case of `CC(CCc1ccc(O)cc1)NCCc1ccc(O)c(O)c1` (stereo not given), the Potency entry is “inactive”.

`Clc1ccc2c(c1)C(N1CCNCC1)=Nc1ccccc1O2`: the Potency result was “inactive”.

`O=c1c(O)c(-c2ccc(O)c(O)c2)oc2cc(O)cc(O)c12`: the Potency result is “inactive”.

On to `Clc1ccc2nsnc2c1NC1=NCCN1`, for which the Potency result is “inactive”.
